Hits are enriched below; roughly 4.2% of the tested compounds scored in any of these assays.
VDR inh = Inhibitors of the vitamin D receptor (VDR): qHTS | VDR-SRC2-3 peptide fluorescence polarization, 2 h | Potency, µM, for the others: max response, negative = inhibition, actives largely listed as inhibitors | 0.93% of 400,000 active
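Measured by FP: displacement of SRC2-3 coactivator peptide from VDR by library compounds, following a two-hour ambient incubation.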
ALOX12 inh = Primary qHTS assay for inhibitors of human arachidonate 12S-lipoxygenase (ALOX12): Round 2; Polyunsaturated fatty acid lipoxygenase ALOX12 (Homo sapiens), P18054; purified 12hLO, xylenol orange hydroperoxide absorbance; Potency, µM (highest dose often 108 µM), without a hit: top-dose activity change, negative = inhibition, actives largely listed as inhibitors; 1.1% of 580,000 active; AID 1671190, 2021
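Purified human 12hLO at 150 nM in 25 mM Hepes, 0.01% Triton X-100, pH 7.0, preincubated 15 min at room temperature with compound. Reaction started with 40 uM arachidonic acid, 30 min at room temperature. Hydroperoxide measured by Fe-xylenol orange, 573/405 nm absorbance ratio.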
Sfp inh = qHTS Assay for Inhibitors of Bacillus subtilis Sfp phosphopantetheinyl transferase (PPTase); 4'-phosphopantetheinyl transferase ffp (Bacillus subtilis), Q9F4F7; Biochemical Sfp PPTase activity, qHTS; Potency, µM, for the others: largest response in the series, negative = inhibition, usual class: inhibitors; 3.5% of 310,000 active; AID 1490, 2009;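 further: the enzyme is Sfp with the accession as filed and its product quenches rhodamine fluorescence; 0% = enzyme reaction without inhibitor and -100% = no enzyme wells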
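Fluorescence-quenching assay: 15 nM Sfp-PPTase preincubated 15 min at room temperature with compound, then 5 uM rhodamine-CoA and 12.5 uM BHQ-2-labelled YbbR peptide added. Fluorescence (ex 525/em 598 nm) read at start and after 30 min; difference gives rate.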
PLK1 PBD block = qHTS for Inhibitors of PLK1-PDB (polo-like kinase 1 - polo-box domain): Primary Screen | Serine/threonine-protein kinase PLK1 (Homo sapiens), P53350 | Plk1 PBD binding of FITC phosphopeptide, fluorescence polarization | Potency, µM, for the others: max response, negative = inhibition, actives largely listed as inhibitors | 2.8% of 360,000 active | AID 720504, 2013; further: series mostly up to about 57 µM; nearly all actives have a fitted effect of over 65% in size
Target sequence (P53350 whole entry, looked up, the tested form may be a part): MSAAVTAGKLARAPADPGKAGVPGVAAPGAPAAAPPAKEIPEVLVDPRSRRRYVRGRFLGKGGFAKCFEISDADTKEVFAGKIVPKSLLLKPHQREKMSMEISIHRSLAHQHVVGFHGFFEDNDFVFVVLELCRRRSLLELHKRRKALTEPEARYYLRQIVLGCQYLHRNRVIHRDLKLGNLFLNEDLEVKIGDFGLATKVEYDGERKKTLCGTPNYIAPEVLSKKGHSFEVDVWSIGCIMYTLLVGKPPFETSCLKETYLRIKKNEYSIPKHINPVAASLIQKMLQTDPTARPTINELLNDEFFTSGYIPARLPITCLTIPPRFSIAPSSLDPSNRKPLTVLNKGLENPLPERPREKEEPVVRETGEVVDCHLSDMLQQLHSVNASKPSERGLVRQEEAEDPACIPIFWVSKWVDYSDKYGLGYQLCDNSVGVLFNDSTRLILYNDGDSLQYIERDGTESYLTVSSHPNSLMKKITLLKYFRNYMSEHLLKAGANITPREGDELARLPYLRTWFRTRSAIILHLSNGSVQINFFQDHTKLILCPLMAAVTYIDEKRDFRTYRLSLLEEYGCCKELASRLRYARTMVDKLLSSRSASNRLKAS
* marks the source's active call; other numbers are inactive results; i = inactive; ? = inconclusive; · = no result shown; ! = a repeat was not active; [ ] = remark or other dose. The call rests on the fitted dose curve; in most records, active means well fitted curve in the direction sought with a large enough effect; inconclusive means small, poorly fitted or top-dose-only effect, or another doubt; inactive means no such curve, though single readings can be large; an effect the other way counts as inactive or inconclusive. Unless noted, on the % scale 0 is the no-effect control and ±100 the full control effect; potency means the concentration at half of the fitted maximal effect.

SMILES	VDR inh	ALOX12 inh	Sfp inh	PLK1 PBD block
C[N+](C)(C)CCC(=O)N1C/C(=C/c2ccccc2)C(=O)/C(=C\c2ccccc2)C1	79µM*	-17%	·	-11%
COC(=O)c1ccccc1NC1CC(=O)N(c2c(C)cccc2C)C1=O (stereo not given)	0%	0%	28µM*	-9%
Cc1cccc(N2CCN(S(=O)(=O)c3ccc4c(c3)NC(=O)CS4)CC2)c1C	-14%	-4%	-2%	27µM*
O=C(CS(=O)(=O)Cc1ccccc1)N1CCN(Cc2ccc3c(c2)OCO3)CC1	?	7%	5%	27µM*
CCOCCn1c(C2CCN(CCc3ccc(C(C)(C)C(=O)O)cc3)CC2)nc2ccccc21	·	-4%[22.9 µM]	·	·
COc1cc(/C=C/C(=O)Nc2cccc3cccnc23)ccc1OC(C)C	·	-9%	·	·
Cc1ccc(S(=O)(=O)NNC(=O)c2cccs2)c(C)c1	3%	-12%	13%	2%
CCn1c(SC(C)C(=O)N2CCOCC2)nc2sc(C)c(C)c2c1=O (stereo not given)	-18%	6%	·	-7%
Nc1nnn(CC(=O)N/N=C/c2cccc(Cl)c2)n1	-11%	?	22%	-3%
COc1ccc2nc(NC(=O)Cc3cccs3)sc2c1	2%	?	-18%	-7%
O=C(CCSc1ccc(Cl)cc1)N1CCN(c2ccc(O)cc2)CC1	-8%	?	79µM*	-16%
NCCCC[C@@H]1NC(=O)[C@H](CCC(=O)O)NC(=O)c2cc([N+](=O)[O-])cc(I)c2SC[C@@H](C(=O)NCC(N)=O)NC1=O	-13%	40µM*	5%	-7%
COc1cc(NC(=O)c2cnn(-c3cccc(F)c3)c2C2CCNCC2)cc(OC)c1OC	9%	6%	·	·
O=c1oc2c(CN3CCOCC3)c(O)c(Cl)cc2c2c1CCCC2	-14%	i	56µM*	-17%
CN(C)C(=O)c1sccc1Oc1ccc(F)cc1[N+](=O)[O-]	-11%	?	18%	24µM*
CCOC(=O)[C@]12CCCC=C1N(CCC1=CCCCC1)C(=O)[C@H](CC(=O)N1CCCC1)C2	·	1%	·	-6%
C=C1CCN(C(C(=O)OC)C(C)C)S(=O)(=O)c2ccc(F)cc21 (stereo not given)	-21%	-1%	2%	-4%
Cc1ccccc1-c1nccc(NCCN2CCOCC2)n1	?	40µM*	?	·
Cc1ccc(C)n1C1CCS(=O)(=O)C1 (stereo not given)	-8%	74%	13%	-4%
COC1CCC12CCN(C(=O)Cc1ccccc1)CC2 (stereo not given)	·	-2%	·	·
COc1ccc(-c2csc(NC(=O)C(CC(=O)O)N3CCOCC3)n2)cc1 (stereo not given)	13%	-21%	8%	5%
CCc1nnc(NC(=O)C2CCCN(C(=O)c3ccoc3)C2)s1 (stereo not given)	-20%	·	·	·
NC1=CC(=O)C(=O)c2ccccc21	45µM*	-23%	·	-22%
Cc1nnc(N(C(=O)c2cnccn2)c2ccccc2)s1	-5%	0%	12%	11µM*
N#CC1=C(S)N(c2ccccc2)C(c2ccc(-c3ccc(Cl)c(Cl)c3)o2)NC1=O (stereo not given)	56µM*	18µM*	35µM*	?
SMILES	VDR inh	ALOX12 inh	Sfp inh	PLK1 PBD block
CC(=O)Nc1ccccc1-c1c(C)nn2c1N(CCCc1ccccc1)CCC2	·	16µM*	·	·
Cc1nc(SCC(=O)NCCc2ccccc2)n[nH]1	-5%	-25%	6%	3.8µM*
COc1cccc2sc(=NC(=O)CCS(=O)(=O)c3ccc(C)cc3)n(C)c12	-17%	8%	·	1%
Cc1cccc[n+]1CC(=O)N1c2ccccc2Sc2ccccc21	-7%	-8%	1%	-3%
COC/C=C/C1=CC2=CC(=O)C(C)(OC(=O)c3cnc4ccccc4n3)C(=O)C2=CN1C(CO)CO (stereo not given)	9%	7.1µM*	3%	-13%
Cc1cccc(N=C2NC(=O)/C(=C/c3cccn3C)S2)c1C	10%	75%	79µM*	-6%
Cc1ccc(-c2cc(C(=O)O)c3cc(Cl)ccc3n2)o1	·	7.9µM*!	·	·
CC(=O)Nc1ccc(NC(=O)c2ccc(-c3ccnn3C)c3ccoc23)cc1	·	-11%	·	-12%
CCOC(=O)C1CCN(S(=O)(=O)c2cccc(-c3cn4cccnc4n3)c2)CC1	-5%	-34%	22%	?
CCOC(=O)c1c(C)oc2nc(C)nc(NC(C)c3ccccc3)c12 (stereo not given)	17%	-5%	·	·
CCN(CC)CCN1C(=O)C(O)=C(C(=O)c2cccs2)C1c1ccccn1 (stereo not given)	-2%	7%	56µM*	-2%
Cc1nc2scc(C)n2c(=O)c1S(=O)(=O)NCc1ccccc1Cl	1%	3%	5%	-13%
Cc1c(C(=O)N2CCN(c3cccc(Cl)c3)CC2)cccc1[N+](=O)[O-]	?	-12%	-2%	30µM*
O=C(O)CCC(=O)N1C[C@@H]2C[C@H]1C(=O)N(Cc1ccccc1)c1ccccc1O2	·	-7%[176 µM]	·	·
COc1ccccc1NC(=O)c1ccccc1S(=O)(=O)c1ccc([N+](=O)[O-])cc1	-1%	3%	3%	-8%
CCn1c2ccccc2c2cc(CN3CCN(Cc4cc(OC)c(O)c(OC)c4)CC3)ccc21	-15%	?	·	·
O=C(O)C1CCCN(C(=O)/C=C/c2ccccc2)CC1 (stereo not given)	·	-6%	·	-2%
Cc1ccc(N=CC=C2OC(C)(C)C(C)(C)O2)cc1	6%	35µM*	0%	-8%
O=C(Nc1cccc(Cl)c1)c1ccncc1	-6%	-14%	9%	-6%
C=CCn1c(SCC(=O)NCCC2=CCCCC2)nc2ccc(Cl)cc2c1=O	?	0%	22%	11µM*
O=C(O)c1ccc(Nc2nc(-c3ccccc3)nc3ccccc23)cc1	79µM*	i	2%	19µM*
COc1cc(OC)cc(C(=O)Nc2ccc([N+](=O)[O-])cn2)c1	?	8%	5%	27µM*
COc1ccc(-c2cnc(N)n2CC2CCCO2)cc1 (stereo not given)	7%	0%	-8%	27µM*
CC(C)NC(=O)c1onc(CSc2ccc(Cl)cc2)c1C(=O)O	-6%	?	14%	-9%
C=CCC(NCc1ccccc1)c1ccc(C)o1 (stereo not given)	-23%	-22%	·	11µM*
O=S(=O)(NCc1ccc(F)cc1)c1cccc(S(=O)(=O)N2CCOCC2)c1	9%	4%	21%	-3%
COC(=O)c1c(NC(C)=O)sc2c(OCc3ccccc3C#N)c(Br)ccc12	·	-9%	·	·
COc1ccc(CCNc2oc(COc3ccccc3F)nc2C#N)cc1OC	-15%	-2%	1%	27µM*
Cc1cccc(NC(=S)N/N=C/C(C)c2ccccc2)c1C (stereo not given)	12%	?	79µM*	?
COc1ccc(-n2c(NC(=O)c3ccc(Br)o3)c(C#N)c3nc4ccccc4nc32)cc1	·	·	-28%	·

From PubChem BioAssay
